Calls of active or inactive are those of the source.
Tests used:
[1] = A549 cell viability effects, profiling panel, calcein-AM fluorescence, 48 h, basal (AID 1162); conditions: higher = more signal
[2] = adipocyte viability effects, profiling panel, cell-based, 3T3-L1 adipocytes, calcein-AM fluorescence, 48 h, basal (AID 1163); conditions: 3T3-L1 adipocytes viability, higher = more signal
[3] = HepG2 cell viability effects, profiling panel, calcein-AM fluorescence, 48 h, basal (AID 1164); conditions: higher = more signal
[4] = MM1S cell viability effects, profiling panel, calcein-AM fluorescence, 48 h, basal (AID 1165); conditions: higher = more signal;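 further: viability of MM1S multiple myeloma cells under basal unstimulated conditions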
[5] = basal RPMI8226 viability, no added stimulus, profiling panel, cell-based, calcein-AM fluorescence, 48 h, PK04 Diversity Set (AID 1166); conditions: RPMI8226 myeloma viability, higher = more signal;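 further: cells grown under basal conditions without added stimulus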
[6] = basal HepG2 mitochondrial membrane potential changes, profiling panel, cell-based, JC-1 fluorescence, 24 h, 100 nL compound (AID 1167); conditions: higher = more signal
[7] = basal 3T3-L1 adipocyte mitochondrial potential changes, profiling panel, cell-based, JC-1 fluorescence, 3T3-L1 adipocytes, 24 h, 100 nL compound (AID 1168); conditions: JC-1 mitochondrial fluorescence, higher = more signal, called active from +8 up or from −8 down
[8] = basal RPMI8226 mitochondrial membrane potential changes, profiling panel, cell-based, JC-1 fluorescence, 24 h, 100 nL compound (AID 1169); conditions: RPMI8226 myeloma, JC-1 mitochondrial potential fluorescence, higher = more signal
[9] = basal MM1S mitochondrial membrane potential changes, profiling panel, cell-based, JC-1 fluorescence, 24 h, 100 nL compound (AID 1170); conditions: higher = more signal
[10] = A549 lung cancer cell viability effects, profiling panel, resazurin fluorescence, 24 h, PK04 Diversity Set (AID 1171); conditions: higher = more signal, called active from +8 up or from −8 down
Further: test concentration not given here.

SMILES | z-score [1] | z-score [2] | z-score [3] | z-score [4] | z-score [5] | z-score [6] | z-score [7] | z-score [8] | z-score [9] | z-score [10]
COC(=O)C1=CC(CCCO)=CC(c2cccs2)N(Cc2cc3c(cc2Br)OCO3)C=C1C(=O)OC (stereo not given) | 0.236 | 0.425 | 0.897 | -1.26 | -0.188 | 0.725 | -0.253 (inactive) | -0.131 | 0.398 | -0.0673 (inactive)
C=CCOC(=O)[C@H]1[C@@H]2C(=O)O[C@@H](c3ccccc3)[C@@H](c3ccccc3)N2[C@@H](c2ccc(OCCOC(=O)[C@@H]3C[C@@H]4C(=O)N[C@@H](CCCCNC(C)=O)C(=O)N4[C@@H]3c3cccc(OCCO)c3)cc2)[C@]12C(=O)Nc1ccccc12 | -0.389 | 0.585 | -0.567 | -0.0545 | 0.879 | 1.24 | 2.61 (inactive) | -0.615 | -0.966 | -0.165 (inactive)
COc1ccc(C(=O)Nc2ccc3c(c2)[C@@]2(O[C@H](CCO)[C@@H]([Si](C)(C)c4ccc(OC)cc4)[C@@H]2C)C(=O)N3Cc2ccccc2)cc1 | -1.68 | 1.38 | -3.6 | -2.72 | -4.3 | -1.9 | 1.59 (inactive) | -1.04 | -2.2 | -2.72 (inactive)
CC(C)NC(=O)[C@@H]1c2ccccc2C(=O)N(Cc2ccccc2C(F)(F)F)[C@H]1c1ccc(CO)cc1 | -0.385 | -0.341 | -0.052 | -0.321 | 0.749 | 0.186 | -1.81 (inactive) | 0.317 | 0.0239 | 2.53 (inactive)
O=C(NCC(O)CO)C1N=C(c2ccc(OCCCO)cc2)N(c2ccccc2)O1 (stereo not given) | -0.508 | -0.293 | 0.285 | 1.22 | -1.53 | 0.499 | -0.761 (inactive) | -0.877 | 0.571 | -0.0914 (inactive)
O=C(NC1CC1)[C@@H]1c2ccccc2C(=O)N(Cc2ccc(OC(F)(F)F)cc2)[C@H]1c1ccc(CO)cc1 | 1.1 | 0.707 | -0.591 | 0.0839 | -0.0348 | 2.35 | 0.379 (inactive) | -0.261 | 0.825 | 1.03 (inactive)
COCCOC(=O)N1C(=O)[C@@]2(c3cc(C#CCCO)ccc31)[C@H](c1ccc(OCCO)cc1)N1[C@H](c3ccccc3)[C@H](c3ccccc3)OC(=O)[C@H]1[C@@H]2C(=O)N1CCCCCCC1 | 0.139 | 0.005 | -0.584 | -0.993 | -1.03 | -0.437 | -2.09 (inactive) | 0.309 | -0.958 | -0.232 (inactive)
O=C1C[C@]2(c3ccc([N+](=O)[O-])cc3)C(=O)N(C3CC3)c3cc(CO)ccc3[C@H]2N1C1CCCCC1 | -0.164 | -0.898 | 0.214 | -0.464 | 0.474 | -1.07 | -0.185 (inactive) | -0.691 | -0.993 | -0.332 (inactive)
COCCOC(=O)N1C(=O)[C@@]2(c3cc(C#Cc4ccc(OC)cc4)ccc31)[C@H](c1ccc(OCCO)cc1)N1[C@H](c3ccccc3)[C@H](c3ccccc3)OC(=O)[C@H]1[C@@H]2C(=O)NC[C@H](O)c1ccccc1 | 0.0843 | -0.129 | -0.294 | -0.291 | -1.48 | -0.305 | 1.67 (inactive) | -0.68 | -1.52 | -0.377 (inactive)
C[C@@H]1ON(c2ccc(I)cc2)[C@H](c2cccc(NC(=O)OCC3c4ccccc4-c4ccccc43)c2)[C@H]1C(=O)N1C(=O)OC[C@H]1Cc1ccccc1 | 1.25 | 0.575 | 0.671 | -0.749 | -0.326 | -0.194 | 1.54 (inactive) | -1.19 | 1.78 | 0.623 (inactive)
CCCN1C(=O)[C@]2(CCC(=O)OC(C)(C)C)N=C(c3ccc(OCCCO)cc3)O[C@@H]2c2ccccc21 | -1.19 | 0.92 | -1.49 | -3.41 | -4.37 | 1.01 | 2.01 (inactive) | -1.32 | -1.54 | -0.965 (inactive)
CCCC=C(CCC)[C@@H](NC(=O)c1ccc(C(F)(F)F)cc1)c1ccc(C(F)(F)F)cc1 | -1.88 | -0.0493 | -0.751 | -1.53 | -3.65 | 4.85 | 0.216 (inactive) | -0.235 | -0.678 | 0.949 (inactive)
[N-]=[N+]=Nc1ccccc1C[C@@]1(C(=O)NCc2ccccc2)N=C(c2ccc(OCCCO)cc2)O[C@@H]1c1ccccc1N=[N+]=[N-] | -1.58 | 1.31 | -0.83 | -3 | -4.36 | 0.728 | -0.182 (inactive) | -1.23 | -0.936 | -0.996 (inactive)
COCCOC(=O)N1C(=O)[C@@]2(c3cc(C#CCCO)ccc31)[C@H](C(N)=O)[C@H]1C(=O)O[C@H](c3ccccc3)[C@H](c3ccccc3)N1[C@@H]2c1ccccc1OCCO | -0.21 | -0.0387 | -0.16 | -1.87 | -2.92 | -0.529 | 0.181 (inactive) | -0.821 | -1.47 | -0.191 (inactive)
CC(C)N1C(=O)c2ccccc2[C@@H](C(=O)NCC(F)(F)F)[C@@H]1c1ccc(CO)cc1 | 0.346 | -1.81 | 0.569 | 0.238 | 0.371 | -0.0214 | -0.516 (inactive) | -0.00189 | 0.0428 | -0.0442 (inactive)

From PubChem BioAssay
